These results are taken from PubChem BioAssay (NCATS).

Test [1] concerns the target Dual specificity protein kinase CLK4 (Homo sapiens) (UniProt Q9HAZ1). As to the kind of experiment: qHTS Assay for Inhibitors of CDC-like Kinase 4 (Kinase-Glo Assay) (AID 1770). Also: % is scaled to controls: 0 for no effect and ±100 for the full control effect; nearly all actives have a fitted effect of over 65% in size. As to conditions: recombinant Clk4, Kinase-Glo ATP depletion luminescence; series mostly up to 66.7 µM. The essentials: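 Luminescent ATP-depletion read-out (Kinase-Glo) after 4.5 h room-temperature reaction of Clk4 (25 nM final) with RS peptide (100 uM) and ATP (1 uM), pH 7.5 Tris buffer with MgCl2 and DTT.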

Test [2] has as its target M-phase phosphoprotein 8 (Homo sapiens) (UniProt Q99549). As to the kind of experiment: qHTS Validation Assay for Inhibitors for MPP8 Chromodomain Interactions with Methylated Histone Tails (AID 488949). Also: nearly all actives have a fitted effect of over 55% in size. Also: potency is read from the fitted curve at half-maximal effect.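 As to activity change, negative = inhibition: AlphaScreen signal from MPP8 chromodomain bound to biotinylated H3K9me3 peptide; top concentration of the series differs between compounds; % is scaled to controls: 0 for no effect and ±100 for the full control effect.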 As to conditions: AlphaScreen MPP8 binding to H3K9me3 peptide; series mostly up to 114 µM. The essentials:
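AlphaScreen proximity signal from streptavidin donor and Ni-chelate acceptor beads (10 ug/mL each) reported binding of MPP8 to trimethyl-K9 H3(1-18) peptide, both at 50 nM. The complex formed 30 min before a 30 min compound exposure at room temperature, in PBS pH 7.4.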

Test [3] in a line: Validation screen for small molecules that induce DNA re-replication in SW480 colon adenocarcinoma cells (AID 504364). Also: 0% is about no effect. As to conditions: DNA re-replication phenotype (high-content imaging); series mostly up to 46.1 µM. The essentials:
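SW480 cells (250/well) exposed 48 h at 37 C, 5% CO2, then Hoechst-stained 40 min. Nuclear DNA content imaged by fluorescence scanning (405 nm excitation, 500-530 nm emission); re-replication scored as increased nuclei with elevated intensity.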

Test [4] in a line: qHTS drug screen for cell cycle checkpoint inhibitors in PARPi-resistant BRCA-mutant ovarian cancer cell lines. (AID 1963452; calls by dose curve). As to conditions: PEO1/OlaR viability, CellTiter-Glo luminescence, 96 h, stronger effect = lower value. The essentials: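 PEO1, PEO4 and PEO1/OlaR ovarian cancer cells, 600 per well, exposed 96 h at 37C to a dilution series. Viability read by CellTiter-Glo luminescence, normalized to DMSO and empty wells; activity summarized as Z-AUC.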

Test [5] deals with Endonuclease 4 (Escherichia coli (strain K12)) (UniProt P0A6C1). Put plainly: Counterscreen for APE1 Inhibitors: qHTS Validation Assay for Inhibitors of Endonuclease IV (AID 1708). Also: % is scaled to controls: 0 for no effect and ±100 for the full control effect. As to conditions: E. coli endonuclease IV, DNA cleavage fluorescence; series mostly up to 57.1 µM. The essentials:
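qHTS concentration-response format; LOPAC1280 tested under APE1-screen conditions. 2 nM enzyme, 15 min compound preincubation at RT, then 50 nM TAMRA/BHQ-2 abasic substrate; kinetic fluorescence read, three reads at 60 s intervals.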

Test [6] concerns the target RecQ-like DNA helicase BLM (Homo sapiens) (UniProt P54132). Put plainly: qHTS Validation Assay for Inhibitors of Bloom's syndrome helicase (BLM) (AID 2364).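 Also: plate controls were DMSO vehicle for no effect and enzyme-free control for full effect.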 As to conditions: BLM helicase DNA unwinding, fluorescence, in vitro; series mostly up to 57.1 µM. A digest of the protocol: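 Forked 20-bp duplex substrate (200 nM, TAMRA/BHQ-2) plus 2 mM ATP added after 15 min compound preincubation with 50 nM enzyme, pH 8.0, poly(dI-dC) 2.5 ug/ml. Strand separation followed by fluorescence (525/598 nm) over 2 h, normalized to enzyme-free and DMSO controls.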

Test [7] in a line: Validation screen for small molecules that induce DNA re-replication in MCF 10A normal breast cells (AID 463097). Also: 0% is about no effect; nearly all actives have a fitted effect of over 60% in size. As to conditions: MCF 10A cells, DNA re-replication phenotype imaging; series mostly up to 46.1 µM. A digest of the protocol:
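Read-out is Hoechst total nuclear intensity by fluorescence scanning imager, flagging increased high-DNA-content nuclei. Compounds were incubated with MCF 10A cells for 48 hr (37 C, 5% CO2) before 40 min staining.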

Test [8] concerns the target Rap guanine nucleotide exchange factor 3 (Homo sapiens) (UniProt O95398). As to the kind of experiment: Confirmatory qHTS for antagonist of cAMP-regulated guanine nucleotide exchange factor 3 (EPAC1) (AID 1645880).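 Also: plate controls were DMSO only for no effect and full effect of the ATA control for full effect; nearly all actives have a fitted effect of over 55% in size.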 As to conditions: EPAC1 Rap1B-BODIPY-GDP exchange, fluorescence; series mostly up to 115 µM. The essentials:
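Nucleotide exchange uses 100 nM EPAC1, 250 nM RAP1B-BODIPY-GDP and 50 uM GDP, with compounds in a concentration-titration series. After 5 min at room temperature, fluorescence (480 nm ex/540 nm em) is read every 5 min for 30 min. Data are normalized to control ATA and DMSO.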

Test [9] addresses Rap guanine nucleotide exchange factor 4 (Homo sapiens) (UniProt Q8WZA2). Put plainly: Confirmatory qHTS for agonist of cAMP-regulated guanine nucleotide exchange factor 4 (EPAC2) (AID 1645884).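 Also: nucleotide exchange releases bodipy-GDP from Rap1 and this lowers its fluorescence; % is scaled to controls: 0 for no effect and ±100 for the full control effect; nearly all actives have a fitted effect of over 65% in size.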 As to conditions: EPAC2 GEF activity, Rap1B-BODIPY-GDP fluorescence; series mostly up to 154 µM.
Test [10] can be described thus: Viability counterscreen for antagonist of constitutive androstane receptor (CAR) against the NCATS DSHEA and TCM libraries (AID 1794837).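 Also: compound exposure lasted 24 h before viability reading; 0% is about no effect.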 As to conditions: CAR reporter cell line viability counterscreen, qHTS; series mostly up to 40 µM. The essentials:
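Viability was measured by CellTiter-Fluor fluorescence (405/540 nm, 1 hr) in HepG2-CYP2B6-hCAR cells. Cells were co-treated 24 hr with 48 uM CITCO (final), antagonist mode, and test substances.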

Test [11] is described as follows: Viability counterscreen for agonist of constitutive androstane receptor (CAR) against the NCATS DSHEA and TCM libraries (AID 1794838).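 Also: cells exposed to compound for 24 h; 0% is about no effect.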 As to conditions: HepG2 cell viability counterscreen, CAR agonist assay; series mostly up to 40 µM. The essentials: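 Cell viability, from CellTiter-Fluor fluorescence (405/540 nm), was scored after a 24 h, 37C exposure of HepG2 cells carrying CYP2B6 reporter and hCAR to test substances in presence of 0.75 uM PK11195.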

Test [12] in a line: HepG2 viability counterscreen (readout 2: ATP content) against the NCATS DSHEA and TCM libraries (AID 1794840).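 Also: HepG2 cells exposed to substances for about 24 h; 0% is about no effect.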 As to conditions: ATP content luminescence; series mostly up to 27.3 µM. The essentials: (§1)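 Readout 1: cellular protease activity, GF-AFC substrate (25 uM final, 30 min, fluorescence 380/510 nm). Readout 2: ATP content by CellTiter-Glo luminescence after 30 min at RT. Both follow ~24 h exposure of HepG2 cells (1,000/well) to substances.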

Test [13] can be described thus: HepG2 viability counterscreen (readout 1: protease activity) against the NCATS DSHEA and TCM libraries (AID 1794841).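 Also: cells exposed to compounds for about 24 h before the protease read; 0% is about no effect.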 As to conditions: qHTS concentration series; series mostly up to 27.3 µM. A digest of the protocol: as §1
The target in test [14] is Cytochrome P450 2C9 (Homo sapiens) (UniProt P11712). As to the kind of experiment: qHTS for inhibitors of CYP2C9 against the NCATS DSHEA and TCM libraries (AID 1919973). Also: potency is read from the fitted curve at half-maximal effect.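 As to activity change, negative = inhibition: luminogenic pro-luciferin CYP2C9 substrate turned into luciferin with NADPH regeneration; % is scaled to controls: 0 for no effect and ±100 for the full control effect.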 As to conditions: recombinant CYP2C9 enzyme activity, luminescence; series mostly up to 34.1 µM. A digest of the protocol:
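Luminescent P450-Glo format: compounds preincubated 15 min with enzyme and luciferin substrate, reaction run 30-45 min after NADPH regeneration solution. Intraplate controls: ketoconazole for CYP3A4 and CYP2C19, sulfaphenazole for CYP2C9.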

A short description of test [15]: KB-3-1 P-gp reporter qHTS against the NCATS DSHEA and TCM libraries (AID 1919975). Also: 0% is about no effect. As to conditions: KB-3-1 parental cells, CellTiter-Glo luminescence viability, 72 h; series mostly up to 26.1 µM. The essentials: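 Cell viability by CellTiter-Glo luminescence following ~72 h compound exposure (concentration-response). Uses parental, non-P-gp-overexpressing KB-3-1 line, 500 cells/well in DMEM/10% FBS, attached ~4 h before dosing.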

Test [16] is described as follows: qHTS Counterscreen for compound interference against the NCATS DSHEA and TCM libraries (AID 1919978).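 Also: compounds preincubated with 1 µM D-luciferin or buffer before detection reagent; % of control where 0% means no effect.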 As to conditions: firefly luciferase detection reagent interference, luminescence. A digest of the protocol:
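With 1 uM D-luciferin or phosphate buffer only, compounds at final 19.5 nM–39.8 uM were incubated for 15 min at room temperature. Luciferase detection reagent was then added, and luminescence was measured after a further 30 min at room temperature.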

The nature of test [17]: Dual reporter qHTS for agonist of Pregnane X Receptor (hPXR) against the NCATS DSHEA and TCM libraries: Fluorescence readout (AID 1920058). Also: 0% is about no effect. As to conditions: PXR dual reporter cells; series mostly up to 40 µM. A digest of the protocol:
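hPXR-Luc HepG2 cells, 2000/well in charcoal-stripped serum, attached 5 h, dosed for ~24 h at 37 °C. Fluorescence read is CellTiter-Fluor viability (Ex/Em 405/540 nm); rifampicin positive, tetraoctyl ammonium bromide (92 µM) cytotoxicity controls.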

Test [18] is described as follows: Dual reporter qHTS for antagonist of Pregnane X Receptor (hPXR) against the NCATS DSHEA and TCM libraries: Fluorescence Readout (AID 1920061). Also: 0% is about no effect. As to conditions: PXR dual reporter cells, antagonist mode; series mostly up to 40 µM. The essentials:
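Rifampicin-stimulated (2 uM final) hPXR-luciferase HepG2 cells were treated for 24 h with DSNP/TCM substances. Viability came from CellTiter-Fluor fluorescence, reporter activity from ONE-Glo luminescence.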

The nature of test [19]: Counterscreen for APE1 Inhibitors: Fluorescent Dye Displacement Validation Assay (AID 1707).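 Also: plate controls were ThO with dsDNA and no compound for no effect and ThO without dsDNA for full effect.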 As to conditions: fluorescent dye displacement from DNA; series mostly up to 57.1 µM. The essentials: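 ThO 250 nM + dsDNA 50 nM (THF abasic site, 5'-TAMRA), Tris-HCl pH7.5/50mM NaCl/2 mM MgCl2/0.01% Tween-20; compounds pin-transferred; ex 480/em 540 nm endpoint. Neutral = no compound; no-DNA ThO wells = negative control.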

Test [20] deals with Rap guanine nucleotide exchange factor 4 (Homo sapiens) (UniProt Q8WZA2). As to the kind of experiment: Confirmatory qHTS for antagonist of cAMP-regulated guanine nucleotide exchange factor 4 (EPAC2) (AID 1645885). Also: nearly all actives have a fitted effect of over 25% in size. Also: potency is read from the fitted curve at half-maximal effect. As to activity change, negative = inhibition: % is scaled to controls: 0 for no effect and ±100 for the full control effect. As to conditions: EPAC2 Rap1B-BODIPY-GDP exchange fluorescence, biochemical; series mostly up to 114 µM.

Records with an inconclusive call do not appear. Calls of active or inactive are those of the source. Unless noted, calls follow the shape of the dose curve; as a rule, active = well fitted curve in the direction sought with a large enough effect; inconclusive = small, poorly fitted or top-dose-only effect, or another doubt; inactive = no such curve, though single readings can be large; an effect the other way counts as inactive or inconclusive.

Chain of Rap guanine nucleotide exchange factor 4 (Homo sapiens) (Q8WZA2 whole entry, looked up): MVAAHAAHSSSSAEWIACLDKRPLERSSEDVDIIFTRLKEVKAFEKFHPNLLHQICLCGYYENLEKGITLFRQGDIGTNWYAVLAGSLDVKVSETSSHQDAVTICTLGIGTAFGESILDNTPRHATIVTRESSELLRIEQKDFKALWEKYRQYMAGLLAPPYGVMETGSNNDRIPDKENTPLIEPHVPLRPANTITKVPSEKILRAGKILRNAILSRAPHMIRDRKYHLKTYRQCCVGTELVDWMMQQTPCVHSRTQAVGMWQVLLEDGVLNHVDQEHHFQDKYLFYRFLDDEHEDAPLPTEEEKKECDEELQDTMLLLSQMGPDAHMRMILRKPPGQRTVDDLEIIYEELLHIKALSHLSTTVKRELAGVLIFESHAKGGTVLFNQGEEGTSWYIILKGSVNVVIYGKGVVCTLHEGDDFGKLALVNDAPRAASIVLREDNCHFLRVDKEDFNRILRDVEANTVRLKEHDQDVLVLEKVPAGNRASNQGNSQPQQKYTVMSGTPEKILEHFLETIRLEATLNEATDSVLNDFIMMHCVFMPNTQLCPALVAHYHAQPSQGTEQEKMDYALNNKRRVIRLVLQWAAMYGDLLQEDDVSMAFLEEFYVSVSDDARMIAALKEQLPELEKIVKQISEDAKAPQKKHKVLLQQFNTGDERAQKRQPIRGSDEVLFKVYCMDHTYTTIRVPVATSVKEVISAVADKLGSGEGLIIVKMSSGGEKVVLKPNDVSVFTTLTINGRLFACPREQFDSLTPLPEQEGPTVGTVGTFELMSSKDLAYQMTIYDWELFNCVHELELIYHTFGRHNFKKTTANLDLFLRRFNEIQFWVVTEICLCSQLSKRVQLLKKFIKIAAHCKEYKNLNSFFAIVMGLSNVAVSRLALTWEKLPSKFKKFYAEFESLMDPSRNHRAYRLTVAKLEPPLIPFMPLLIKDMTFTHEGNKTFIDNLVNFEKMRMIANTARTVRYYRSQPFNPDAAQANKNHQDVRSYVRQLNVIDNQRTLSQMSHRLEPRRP
Chain of RecQ-like DNA helicase BLM (Homo sapiens) (P54132 whole entry, looked up): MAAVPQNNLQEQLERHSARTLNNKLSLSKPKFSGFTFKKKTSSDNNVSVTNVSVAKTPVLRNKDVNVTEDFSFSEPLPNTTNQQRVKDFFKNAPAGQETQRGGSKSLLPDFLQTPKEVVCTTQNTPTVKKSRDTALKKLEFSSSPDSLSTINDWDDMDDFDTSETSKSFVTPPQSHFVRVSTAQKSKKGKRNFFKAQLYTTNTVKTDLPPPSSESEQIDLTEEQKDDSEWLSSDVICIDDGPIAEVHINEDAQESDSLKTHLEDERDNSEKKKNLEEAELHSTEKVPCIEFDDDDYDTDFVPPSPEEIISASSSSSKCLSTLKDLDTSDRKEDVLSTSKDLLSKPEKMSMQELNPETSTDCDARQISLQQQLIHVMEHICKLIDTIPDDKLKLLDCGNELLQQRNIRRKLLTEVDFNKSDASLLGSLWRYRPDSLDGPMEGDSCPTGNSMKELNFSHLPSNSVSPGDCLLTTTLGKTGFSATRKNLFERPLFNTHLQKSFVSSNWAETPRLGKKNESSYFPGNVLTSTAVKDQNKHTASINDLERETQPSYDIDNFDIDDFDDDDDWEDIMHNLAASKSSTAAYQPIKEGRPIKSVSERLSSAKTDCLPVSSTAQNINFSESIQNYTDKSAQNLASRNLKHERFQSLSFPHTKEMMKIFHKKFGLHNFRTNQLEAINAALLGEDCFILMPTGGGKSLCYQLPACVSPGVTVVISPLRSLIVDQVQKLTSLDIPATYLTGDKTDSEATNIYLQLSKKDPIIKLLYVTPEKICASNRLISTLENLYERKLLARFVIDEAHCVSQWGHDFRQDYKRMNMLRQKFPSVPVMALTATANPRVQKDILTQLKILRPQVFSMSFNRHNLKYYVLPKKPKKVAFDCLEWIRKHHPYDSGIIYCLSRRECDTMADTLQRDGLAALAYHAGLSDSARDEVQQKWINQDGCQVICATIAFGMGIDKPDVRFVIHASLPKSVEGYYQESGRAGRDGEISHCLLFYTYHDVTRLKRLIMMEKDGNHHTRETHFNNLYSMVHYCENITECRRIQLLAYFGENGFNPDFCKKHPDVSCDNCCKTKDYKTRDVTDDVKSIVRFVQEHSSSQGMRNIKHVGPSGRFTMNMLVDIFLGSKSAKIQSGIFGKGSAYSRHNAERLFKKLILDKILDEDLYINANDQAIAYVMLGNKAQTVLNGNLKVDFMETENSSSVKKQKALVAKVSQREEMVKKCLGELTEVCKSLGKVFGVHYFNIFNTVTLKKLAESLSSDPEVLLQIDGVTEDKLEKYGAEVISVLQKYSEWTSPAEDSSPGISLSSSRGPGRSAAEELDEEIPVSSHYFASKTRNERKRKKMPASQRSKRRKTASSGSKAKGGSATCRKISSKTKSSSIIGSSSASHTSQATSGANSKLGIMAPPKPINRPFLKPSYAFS
Chain of Cytochrome P450 2C9 (Homo sapiens) (P11712 whole entry, looked up): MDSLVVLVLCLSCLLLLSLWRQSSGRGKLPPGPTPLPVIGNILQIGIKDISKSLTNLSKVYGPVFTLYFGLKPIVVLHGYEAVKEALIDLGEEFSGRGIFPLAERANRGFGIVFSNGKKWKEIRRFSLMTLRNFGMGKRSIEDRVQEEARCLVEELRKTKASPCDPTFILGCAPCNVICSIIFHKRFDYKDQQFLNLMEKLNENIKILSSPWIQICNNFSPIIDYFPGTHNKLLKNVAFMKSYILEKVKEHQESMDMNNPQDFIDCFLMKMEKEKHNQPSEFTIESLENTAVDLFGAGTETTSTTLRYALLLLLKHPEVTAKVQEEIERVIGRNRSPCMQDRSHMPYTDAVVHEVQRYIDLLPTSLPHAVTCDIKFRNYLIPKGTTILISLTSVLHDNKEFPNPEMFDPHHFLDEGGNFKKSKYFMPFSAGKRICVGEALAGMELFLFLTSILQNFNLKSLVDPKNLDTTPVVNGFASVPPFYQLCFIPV
Chain of M-phase phosphoprotein 8 (Homo sapiens) (Q99549 whole entry, looked up): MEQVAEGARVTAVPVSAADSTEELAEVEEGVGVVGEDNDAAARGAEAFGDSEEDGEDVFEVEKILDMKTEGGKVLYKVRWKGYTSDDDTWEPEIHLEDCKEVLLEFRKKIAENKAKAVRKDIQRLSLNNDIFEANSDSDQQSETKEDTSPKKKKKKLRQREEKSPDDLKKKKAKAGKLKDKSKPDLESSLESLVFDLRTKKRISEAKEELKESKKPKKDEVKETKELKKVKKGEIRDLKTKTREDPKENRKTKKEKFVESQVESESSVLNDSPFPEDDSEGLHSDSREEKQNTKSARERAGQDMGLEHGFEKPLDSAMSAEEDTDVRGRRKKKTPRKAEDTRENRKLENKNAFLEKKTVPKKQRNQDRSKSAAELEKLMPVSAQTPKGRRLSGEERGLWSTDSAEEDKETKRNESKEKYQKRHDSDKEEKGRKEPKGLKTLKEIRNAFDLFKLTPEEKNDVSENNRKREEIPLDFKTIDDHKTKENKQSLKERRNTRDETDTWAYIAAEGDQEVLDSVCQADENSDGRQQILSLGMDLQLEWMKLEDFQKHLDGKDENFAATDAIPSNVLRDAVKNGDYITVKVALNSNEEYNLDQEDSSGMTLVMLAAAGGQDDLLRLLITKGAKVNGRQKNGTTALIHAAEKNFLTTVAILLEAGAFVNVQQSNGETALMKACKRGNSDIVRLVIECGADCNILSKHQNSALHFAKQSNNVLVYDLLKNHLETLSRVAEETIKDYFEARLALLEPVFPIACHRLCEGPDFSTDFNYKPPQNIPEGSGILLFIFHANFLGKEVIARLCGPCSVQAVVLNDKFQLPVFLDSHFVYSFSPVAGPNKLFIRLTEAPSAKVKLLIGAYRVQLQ
Chain of Rap guanine nucleotide exchange factor 3 (Homo sapiens) (O95398 whole entry, looked up): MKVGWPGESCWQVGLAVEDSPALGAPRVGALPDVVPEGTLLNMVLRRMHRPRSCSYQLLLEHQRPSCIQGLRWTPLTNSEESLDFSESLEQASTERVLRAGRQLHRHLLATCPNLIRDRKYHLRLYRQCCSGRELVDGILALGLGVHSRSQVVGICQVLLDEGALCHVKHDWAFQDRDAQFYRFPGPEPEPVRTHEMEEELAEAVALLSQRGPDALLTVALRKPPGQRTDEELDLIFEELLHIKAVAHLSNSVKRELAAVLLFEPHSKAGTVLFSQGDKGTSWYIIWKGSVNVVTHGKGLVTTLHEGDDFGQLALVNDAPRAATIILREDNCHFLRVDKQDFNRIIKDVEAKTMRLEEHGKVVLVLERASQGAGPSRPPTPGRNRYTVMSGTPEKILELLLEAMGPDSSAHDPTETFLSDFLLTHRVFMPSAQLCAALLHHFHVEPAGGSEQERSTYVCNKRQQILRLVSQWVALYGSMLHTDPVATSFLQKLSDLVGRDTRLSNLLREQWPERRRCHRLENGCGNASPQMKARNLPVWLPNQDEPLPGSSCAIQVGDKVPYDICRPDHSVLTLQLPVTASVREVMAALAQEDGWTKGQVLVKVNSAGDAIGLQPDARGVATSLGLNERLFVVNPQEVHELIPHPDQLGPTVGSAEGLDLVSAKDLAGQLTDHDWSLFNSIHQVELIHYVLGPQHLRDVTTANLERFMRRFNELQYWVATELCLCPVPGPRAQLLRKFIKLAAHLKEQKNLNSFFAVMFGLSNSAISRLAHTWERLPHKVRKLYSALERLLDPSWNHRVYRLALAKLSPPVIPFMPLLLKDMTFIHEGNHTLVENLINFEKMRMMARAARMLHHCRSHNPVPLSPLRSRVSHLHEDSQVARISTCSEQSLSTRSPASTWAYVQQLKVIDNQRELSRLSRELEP

Regarding `CN1CCN(c2ncc3ncc(=O)n(C)c3n2)CC1`, in test [1], the result was inactive.
The same measure, in the same setting: the entry for `Clc1ccccc1-c1cncnc1NCCc1cnc[nH]1` is “inactive”.
With `CCc1c(C(=O)OC)ncc2[nH]c3cc(OC)c(OC)cc3c12`, in test [2], the Potency entry is “inactive”. The outcome in [3] was inactive.
As to `O=C(O)C1=CCCN(CCOC(c2ccc(C(F)(F)F)cc2)c2ccc(C(F)(F)F)cc2)C1`, the Z-AUC in [4] is -1.16 (inactive); in test [4] (measured here: PEO1 parental Z-AUC) it was -0.857; in test [4] (measured here: PEO4 Z-AUC), -0.457.
Take `CCCN1CCc2cc(O)cc3c2C1Cc1ccc(O)c(O)c1-3` (centres undefined): the Potency result in [5] and in test [7] was “inactive” each time. The compound was called inactive in test [6]. Also, the Potency in test [2] was 31.6 µM (active).
With `CC(=O)OC1CC2C(C)(C)C(=O)C=C[C@]2(C)C2CC[C@]3(C)C(=CC(=O)OC3c3ccoc3)[C@]12C` (some centres undefined), the Potency result in test [8] and in test [9] was “inactive” in each case.
`C=CCc1ccc2c(c1)OCO2`: the call in test [10], in test [11], in [12], in test [13], in test [15] and in test [17] was inactive. Further, the result in test [18] was inactive. Also, the Potency result in test [14] is “inactive”. For the same compound, in [16], the max response was 0.591% (inactive).
On to `CCCN1CCc2cccc3c2C1Cc1ccc(O)c(O)c1-3` (centres undefined), for which the outcome in test [19], in test [6] and in [3] was inactive. Besides, the Potency result in [5] was “inactive”. The Potency in test [2] is 20 µM (active).
Turning to `O=C1c2ccccc2-c2cccc3cccc1c23`, the Potency entry in test [8], in [9] and in test [20] was “inactive” each time.
For `CC(C)[C@@]1(NC(=O)[C@@H]2C[C@@H]3c4cccc5[nH]cc(c45)C[C@H]3N(C)C2)O[C@@]2(O)C3CCCN3C(=O)[C@H](Cc3ccccc3)N2C1=O` (some centres undefined), in [19], the compound was called inactive. The Potency result in [5] is “inactive”.
In the case of `O=C1C=CC(=O)c2c(O)cccc21`, the Potency result in [9] and in test [20] was “inactive” throughout.
For `O=C(OC1CCN(CCCl)CC1)C(c1ccccc1)c1ccccc1`, the compound was called inactive in test [19] and in [3]. Moreover, the Potency result in test [2] and in [8] was “inactive” throughout. The activation in test [9] is 6.37% [at 17.1 µM, percent relative to cAMP agonist control] (inactive). Moreover, the activity change, negative = inhibition in test [20] was -6.11% [at 12.7 µM] (inactive).
In the case of `COc1ccc2c(c1O)-c1c(OC)c(OC)cc3c1[C@H](C2)N(C)CC3`, the call in [10], in test [11], in [12], in test [13], in test [15] and in test [17] was inactive. Also, the result in test [18] was inactive. The Potency entry in test [14] was “inactive”. For the same compound, the max response in test [16] is 1.18% (inactive).
Consider `COc1cc2c(cc1-c1cc3cc4ccoc4cc3oc1=O)OCO2`, for which the Potency result in test [9] was “inactive”. In addition, the Potency in test [20] is 0.987 µM (active).
In the case of `C[C@]12CC[C@H](O)CC1=CCC1C2CC[C@]2(C)C(=O)CC[C@@H]12` (some centres undefined), the call in test [19], in test [6] and in test [3] was inactive. Besides, the Potency result in test [5], in test [7] and in test [2] was “inactive” in each case.
With `COc1cc2c(cc1O)CC1c3c(cc(O)c(OC)c3-2)CCN1C` (centres undefined), the call in test [10], in [11], in [12], in test [13], in test [15] and in [17] was inactive. The call in test [18] was inactive. Further, the Potency in [14] is 10 µM (active). Moreover, the max response in test [16] is 0.642% (inactive).
As to `CNCC[C@@H](Oc1ccc(C(F)(F)F)cc1)c1ccccc1`, the Potency result in [7] is “inactive”.
In the case of `CC1=NCCc2c1[nH]c1cc(O)ccc21`, the Potency result in test [8] and in test [20] was “inactive” throughout.
